From PubChem
DT40 TDP1 no CPT: qHTS for Inhibitors of human tyrosyl-DNA phosphodiesterase 1 (TDP1): qHTS in cells in absence of CPT. DT40 Tdp1-/- hTDP1 cells, no CPT, ATP luminescence, 48 h. Potency, µM (series often up to 46.2 µM), usual class: inhibitors. 420,000 compounds, 15% hits; note: nearly all actives have a fitted effect of over 55% in size
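DT40 Tdp1-/-;hTDP1 cells, no CPT (DMSO vehicle only), 400 cells/well; compounds pin-transferred; ≥48 hr, 37 °C; CellTiter-Glo 30 min RT dark, luminescence read.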
TDP1 cell CPT: growth inhibition of DT40 Tdp1-/-;hTDP1 cells with camptothecin (screen for TDP1 inhibitors) | chicken DT40 Tdp1-/-;hTDP1 cells + 20 nM CPT, ATP luminescence, 48 h | Potency, µM (titrated, usually from 46.2 µM), most hits filed as inhibitors | 420,000 compounds, 12% hits; note: nearly all actives have a fitted effect of over 55% in size
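Chicken DT40 Tdp1-/- cells stably complemented with human TDP1 were seeded at 400 cells/well in medium containing 20 nM camptothecin, exposed to pin-transferred compounds, and grown at 37 °C for at least 48 hr. Viability was read as ATP luminescence.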
ClpP mod: qHTS Assay for Activators of ClpP; ATP-dependent Clp protease proteolytic subunit (Bacillus subtilis (strain 168)), P80244; purified B. subtilis ClpP, FRET peptide cleavage, 20 min; Potency, µM (series often up to 57.5 µM); 340,000 compounds, 1.9% hits; AID 651965, 2013; active = well fitted falling curve with a large enough effect; inconclusive = small, poorly fitted or top-dose-only effect; inactive = no such curve, though single readings can be large or run the other way; note: the source files actives as falling curves though it sought activators and does not explain the sign; nearly all actives have a fitted effect of over 65% in size
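ClpP 10 microg/mL final, pH 8 Tris/KCl buffer with BSA, glycerol, Tween-20; compound pinned in; FRET-FV substrate; RT 20 min; Ex320/Em430; ΔFRET vs ADEP 5.8 microM, DMSO, no enzyme.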
TDP1 block: blocks human tyrosyl-DNA phosphodiesterase 1; Q9NUW8; Potency, µM (top dose mostly 130 µM), usual class: inhibitors; recombinant TDP1, AlphaScreen DNA substrate cleavage; 350,000 compounds, 0.28% hits; note: nearly all actives have a fitted effect of over 40% in size
Target sequence (Q9NUW8 whole entry, looked up): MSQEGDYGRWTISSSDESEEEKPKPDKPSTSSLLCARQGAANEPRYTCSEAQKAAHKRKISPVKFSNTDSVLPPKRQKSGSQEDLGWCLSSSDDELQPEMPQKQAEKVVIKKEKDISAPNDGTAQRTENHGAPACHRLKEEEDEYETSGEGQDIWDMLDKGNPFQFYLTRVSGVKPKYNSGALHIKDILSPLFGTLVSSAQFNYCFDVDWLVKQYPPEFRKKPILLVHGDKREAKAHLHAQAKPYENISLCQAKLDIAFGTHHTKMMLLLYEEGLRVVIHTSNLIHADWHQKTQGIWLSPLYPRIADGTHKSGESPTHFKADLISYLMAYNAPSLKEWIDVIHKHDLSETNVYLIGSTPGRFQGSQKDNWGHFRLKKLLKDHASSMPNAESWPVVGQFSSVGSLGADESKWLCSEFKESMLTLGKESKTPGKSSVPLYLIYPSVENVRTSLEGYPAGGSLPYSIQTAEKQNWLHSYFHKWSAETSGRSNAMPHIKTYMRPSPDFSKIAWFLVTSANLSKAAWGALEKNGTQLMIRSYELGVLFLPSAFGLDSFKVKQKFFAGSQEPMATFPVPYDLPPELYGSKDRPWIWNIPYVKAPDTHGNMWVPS
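Compounds were preincubated with Tdp1 (1 nM final) for 15 min at room temperature before substrate (15 nM final) started a 5 min reaction; beads (10 ug/ml final) were then added for 10 min before AlphaScreen detection.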
Each line names hits and unclear results; the compound was inactive in the other large screens. This is a sample that favours compounds with a hit; in the whole collection about 17% have one here. Unless noted, calls come from the whole dose curve; as a rule, active = well fitted curve in the direction sought with a large enough effect; inconclusive = small, poorly fitted or top-dose-only effect, or another doubt; inactive = no such curve, though single readings can be large; an effect the other way counts as inactive or inconclusive.

COCCNC(=O)CSc1cn(CC(=O)N2CCCCCC2)c2ccccc12	DT40 TDP1 no CPT 0.52µM, TDP1 cell CPT inconclusive
COCc1cc(C)nc(OCC(=O)N/N=C/c2ccco2)c1C#N	ClpP mod 14.1µM
Cc1ccc2c(c1)C(=O)C(=O)N2Cc1ccc(Br)cc1	DT40 TDP1 no CPT 0.65µM, TDP1 cell CPT 0.92µM
Cc1ccc(C(=O)N2CCN(c3ccc(NC(=O)COc4ccccc4C)cc3)CC2)cc1	DT40 TDP1 no CPT 5.2µM, TDP1 cell CPT 4.1µM
Cc1cc(C)c(CSc2nnc(C)n3c2cc2occc23)c(C)c1	DT40 TDP1 no CPT 20.6µM, TDP1 cell CPT 18.4µM
COc1ccc(-c2oc3ccc(N4CCOCC4)cc3c2/C=C/c2ccc(OC)c(OC)c2)cc1	DT40 TDP1 no CPT inconclusive, TDP1 cell CPT inconclusive (no result: TDP1 block)
CCCC(C)Sc1nc2c([nH]1)c(=S)n(C)c(=O)n2C (centres undefined)	DT40 TDP1 no CPT 4.61µM, TDP1 cell CPT 4.61µM (no result: TDP1 block)
CC1Nc2ncnc(N3CCOCC3)c2N(Cc2ccc(Cl)cc2)C1=O (centres undefined)	DT40 TDP1 no CPT inconclusive (no result: TDP1 block)
CCC(C)NC(=O)c1cn(-c2cccc(C)n2)cn1 (centres undefined)	ClpP mod 31.6µM
O=C(c1csc2ccccc12)N1CCN(c2ccc(Cl)c(Cl)c2)CC1	DT40 TDP1 no CPT 23µM, TDP1 cell CPT 21µM
c1ccc2sc(Nc3nc4cc5c(cc4s3)OCO5)nc2c1	DT40 TDP1 no CPT inconclusive, TDP1 cell CPT 23.1µM, ClpP mod inconclusive
Cc1oc2ccc(O)c(CN3CCCC3)c2c1C(=O)Nc1ccc(C(C)C)cc1	DT40 TDP1 no CPT 23µM, TDP1 cell CPT 23µM
Cn1c(-c2c(N)n(CCCc3ccccc3)c3nc4ccccc4nc23)nc2ccccc21	DT40 TDP1 no CPT inconclusive, TDP1 cell CPT inconclusive
O=C1CSc2cc(Cl)ccc2N1	none (no result: ClpP mod, TDP1 block)
CC1(C(=O)Nc2cccc(Oc3ccccc3)c2)Cc2c(-c3ccc4c(c3)OCO4)ccnc2O1 (centres undefined)	DT40 TDP1 no CPT 13µM, TDP1 cell CPT inconclusive (no result: TDP1 block)
COc1ccc(N(C(=O)c2snc(C(N)=O)c2N)C(C(=O)NC2CCCCC2)c2ccc(F)cc2)c(OC)c1 (centres undefined)	DT40 TDP1 no CPT inconclusive, TDP1 cell CPT 2.9µM (no result: ClpP mod, TDP1 block)
COc1ccc(N2CCN(CC(O)COc3ccc(F)cc3)CC2)cc1 (centres undefined)	TDP1 cell CPT inconclusive (no result: TDP1 block)
O=C(Nc1cccc(Cl)c1)Nc1cccc(Cl)c1	DT40 TDP1 no CPT 12µM, TDP1 cell CPT 15µM
Cc1ccc(-c2noc(-c3ccc(NCc4cccnc4)c([N+](=O)[O-])c3)n2)cc1	DT40 TDP1 no CPT 5.2µM, TDP1 cell CPT inconclusive
O=C(Oc1cccc(/C=N/Nc2nc(Nc3ccccc3)nc(N3CCOCC3)n2)c1)c1ccco1	DT40 TDP1 no CPT 23µM, TDP1 cell CPT 21µM
CC(C)(C)c1ccc(SCCc2ccccn2)cc1	none
COCCn1c(C)cc(O)c(C(c2ccc(F)cc2)N2CCN(c3ccccc3)CC2)c1=O (centres undefined)	none
O=C(Nc1cccnc1)c1ccc2nc(-c3ccccc3)c(-c3ccccc3)nc2c1	DT40 TDP1 no CPT 15µM, TDP1 cell CPT 23µM
CCOC(=O)c1ccc(COC(=O)CCc2nc3ccccc3[nH]c2=O)o1	ClpP mod 32µM
Cc1ccccc1CN(c1ccc(C(=O)NCc2ccccn2)cc1)S(C)(=O)=O	none
COc1ccc(CCNC(=O)CCN2C(=O)C3CC=CCC3C2=O)cc1OC (centres undefined)	DT40 TDP1 no CPT 23µM, TDP1 cell CPT inconclusive
COc1ccccc1OCCn1cc(C(=O)c2ccco2)c2ccccc21	DT40 TDP1 no CPT 18µM, TDP1 cell CPT inconclusive
C/C(=C\C(=O)OCCCCCCCCC(=O)O)C[C@@H]1OCC(C[C@H]2O[C@H]2[C@@H](C)[C@H](C)O)[C@@H](O)[C@H]1O (some centres undefined)	none (no result: DT40 TDP1 no CPT, TDP1 cell CPT, ClpP mod)
O=[N+]([O-])c1cc(-c2nc(-c3ccccc3)no2)ccc1NCc1cccnc1	DT40 TDP1 no CPT 5.8µM, TDP1 cell CPT 12µM
CCOc1ccccc1N1CC(C(=O)Nc2cc(S(=O)(=O)N3CCOCC3)ccc2OC(C)C)CC1=O (centres undefined)	DT40 TDP1 no CPT inconclusive, TDP1 cell CPT inconclusive (no result: TDP1 block)
CCOC(=O)C1CCCN(C(=O)c2sc3nc(-c4ccc(F)cc4)cn3c2C)C1 (centres undefined)	DT40 TDP1 no CPT 26µM, TDP1 cell CPT inconclusive
O=C(Nc1cccc(S(=O)(=O)N2CCCC2)c1)c1ccc(Cl)nc1	DT40 TDP1 no CPT 5.8µM, TDP1 cell CPT 4.6µM (no result: ClpP mod)
CC(O)C(NS(=O)(=O)c1ccc2ccccc2c1)C(=O)OCC(=O)Nc1ccccc1OC(F)F (centres undefined)	none (no result: TDP1 block)
COCCNc1cc(N2CCN(C3CCCCC3)CC2)c2noc3c2c1C(=O)c1ccccc1-3	DT40 TDP1 no CPT 16.4µM, TDP1 cell CPT 18.4µM
COc1ccccc1NC(=O)NCc1cccn1Cc1ccccc1	DT40 TDP1 no CPT inconclusive, TDP1 cell CPT inconclusive
CC(C)CCNC(=O)C1CCN(S(=O)(=O)c2cccc3nsnc23)CC1	none
Cc1ccc(-n2ncc3c(Nc4ccc5c(c4)OCCO5)ncnc32)cc1Cl	DT40 TDP1 no CPT 23µM, TDP1 cell CPT inconclusive
CC1=C(C(=O)Nc2ccccc2)C(c2cccs2)n2nc(SCc3ccccc3)nc2N1 (centres undefined)	DT40 TDP1 no CPT inconclusive
O=C(CCN1C(=O)/C(=C/c2ccccc2)SC1=S)N1CCCCCC1	DT40 TDP1 no CPT 21µM, TDP1 cell CPT 12µM (no result: ClpP mod, TDP1 block)
O=C1C2C3C=CC(C3)C2C(=O)N1c1ccncc1 (centres undefined)	ClpP mod inconclusive
O=C(c1ccc2c3n(nc2c1)-c1ccccc1CO3)N1CCOCC1	DT40 TDP1 no CPT 9.2µM, TDP1 cell CPT 8.2µM
Cn1cc(Br)c(NS(=O)(=O)c2ccc(Cl)s2)n1	none
CC(C)CN(C(=O)CSc1nn(-c2ccc(Cl)cc2)c(=S)s1)C1CCS(=O)(=O)C1 (centres undefined)	DT40 TDP1 no CPT 18µM, TDP1 cell CPT inconclusive, TDP1 block inconclusive
Cc1cc(C(=O)Nc2cccc3c2O[C@@H](CN(C)S(C)(=O)=O)[C@H](C)CN([C@@H](C)CO)C3=O)n(C)n1	none
